Assay outcomes (PubChem BioAssay)
SRC1 inh – human NCOA1 inhibition; inhibition, % at 3.6 µM; HEK293 GAL4-SRC1 luciferase reporter, luminescence; Q15788; 360,000 compounds, 0.12% hits; AID 588354;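 active = inhibition above the campaign mean plus 3 SD, with each screening campaign given its own cutoff, cut at about 60% in these data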;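 note: 0% = DMSO treated cells and 100% = gossypol at 36 µM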
NCOA3 inh – inhibits human SRC3 coactivator; 360,000 compounds, 0.17% hits; AID 588352; HEK293 GAL4-SRC3 luciferase reporter, luminescence; inhibition, % at 3.6 µM; Q9Y6Q9;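 active = inhibition above a per-campaign cutoff, the mean of all compounds plus 3 SD, cut at about 60% in these data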;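 note: 0% = DMSO-treated cells and 100% = gossypol-treated cells at 36 µM; higher means less SRC3-driven luciferase light from the GAL4 reporter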
Target sequence (Q9Y6Q9 whole entry, looked up, the tested form may be a part): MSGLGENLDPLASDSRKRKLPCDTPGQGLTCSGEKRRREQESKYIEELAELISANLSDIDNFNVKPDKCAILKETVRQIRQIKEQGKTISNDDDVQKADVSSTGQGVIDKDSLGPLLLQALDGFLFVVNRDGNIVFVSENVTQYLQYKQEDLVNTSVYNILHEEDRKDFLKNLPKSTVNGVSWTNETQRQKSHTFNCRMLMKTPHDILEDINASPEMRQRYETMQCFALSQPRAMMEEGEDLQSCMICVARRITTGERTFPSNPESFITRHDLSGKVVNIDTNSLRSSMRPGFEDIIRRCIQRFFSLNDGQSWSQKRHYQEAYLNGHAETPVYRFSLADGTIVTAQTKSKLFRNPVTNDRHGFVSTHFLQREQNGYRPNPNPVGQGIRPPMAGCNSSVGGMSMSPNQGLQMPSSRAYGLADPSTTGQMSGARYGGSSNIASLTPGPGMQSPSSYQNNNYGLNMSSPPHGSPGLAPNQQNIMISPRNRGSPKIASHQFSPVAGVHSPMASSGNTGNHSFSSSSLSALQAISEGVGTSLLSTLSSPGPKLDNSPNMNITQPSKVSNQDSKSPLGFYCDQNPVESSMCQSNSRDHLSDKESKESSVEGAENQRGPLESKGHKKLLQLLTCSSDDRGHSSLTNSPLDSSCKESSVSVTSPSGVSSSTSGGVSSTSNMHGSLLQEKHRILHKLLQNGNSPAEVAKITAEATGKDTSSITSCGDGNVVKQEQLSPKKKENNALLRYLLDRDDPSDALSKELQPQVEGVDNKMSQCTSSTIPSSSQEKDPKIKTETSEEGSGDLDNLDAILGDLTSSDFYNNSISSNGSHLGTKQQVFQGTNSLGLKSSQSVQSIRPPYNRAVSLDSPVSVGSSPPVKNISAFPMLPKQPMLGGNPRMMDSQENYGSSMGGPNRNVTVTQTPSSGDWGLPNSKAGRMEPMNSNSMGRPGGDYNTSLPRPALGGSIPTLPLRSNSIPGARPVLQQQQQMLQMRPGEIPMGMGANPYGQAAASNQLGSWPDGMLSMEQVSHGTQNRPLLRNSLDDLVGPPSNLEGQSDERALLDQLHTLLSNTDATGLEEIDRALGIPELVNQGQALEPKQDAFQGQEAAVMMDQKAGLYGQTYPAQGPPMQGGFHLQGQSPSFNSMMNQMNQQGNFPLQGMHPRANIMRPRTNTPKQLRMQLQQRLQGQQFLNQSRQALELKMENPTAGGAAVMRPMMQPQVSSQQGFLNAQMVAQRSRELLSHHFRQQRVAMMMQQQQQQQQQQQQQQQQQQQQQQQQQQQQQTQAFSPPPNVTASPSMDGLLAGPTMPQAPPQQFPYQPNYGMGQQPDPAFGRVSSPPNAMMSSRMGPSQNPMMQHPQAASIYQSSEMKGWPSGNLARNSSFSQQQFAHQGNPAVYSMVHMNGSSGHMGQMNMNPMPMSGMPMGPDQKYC
Gli-Sufu block – blocks Gli-Sufu signaling in a luciferase reporter; 340,000 compounds, 0.74% hits; Sufu-KO-LIGHT fibroblasts, Gli luciferase reporter luminescence; AID 588413; inhibition, % at 5 µM;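 active = inhibition above about 55%, limit read from the data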;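 note: 0% = DMSO-treated cells and 100% = wells with medium but no cells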
COUP-TFII inh – inhibitors of human COUP-TFII (NR2F2); P24468; HEK293T NGFI-A luciferase reporter, luminescence; inhibition, % at 8.6 µM; 370,000 compounds, 0.7% hits;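 active = inhibition above a per-plate cutoff, mean inhibition of test wells between control levels plus 3 SD, cut at about 38% in these data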;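 note: cells cotransfected with COUP-TFII expression vector driving the NGFI-A reporter; 0% = median of COUP-TF2 test wells and 100% = reporter-only cells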
NR5A2 inv ag – NR5A2 inverse agonism in reporter assay. O00482. 360,000 compounds, 0.13% hits. HEK293T StAR-luciferase reporter, LRH-1 transfected, 24 h. inhibition, % at 3.6 µM;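 active = inhibition above the mean inhibition of all tested compounds plus 3 SD, cut at about 73% in these data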;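 note: 0% = DMSO wells and 100% = reporter-only cells lacking LRH-1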
NCOA2 inhibitor – inhibits human steroid receptor coactivator 2; Q15596; HEK293 GAL4-SRC2 luciferase reporter, luminescence; inhibition, % at 9 µM; 370,000 compounds, 0.17% hits;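 active = inhibition above the mean inhibition of all tested compounds plus 3 SD, set per campaign, cut at about 52% in these data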;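 note: 0% = DMSO treated cells and 100% = cells given Gossypol at 36 µM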
Gli antag conf – confirmation of Gli-SUFU pathway antagonists | 2,500 compounds, 40% hits | inhibition, % at 5 µM | Sufu-KO-LIGHT cells, Gli luciferase reporter, luminescence | AID 602428 | shares compounds with Gli-Sufu block;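 active = mean inhibition at 5 µM reaching about 45%, limit read from the data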;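 note: plate controls were DMSO-treated cells for no effect and wells lacking cells for full effect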
Gli cytotox – cytotoxicity counter-screen for Gli-SUFU antagonists; cytotoxicity, % at 5 µM; 2,500 compounds, 32% hits; shares compounds with Gli-Sufu block; Sufu-KO-LIGHT cells cytotoxicity, ATP luminescence;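 active = mean cytotoxicity at 5 µM above about 25%, limit read from the data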;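 note: cells exposed to compound overnight for roughly 16 to 18 hours; plate controls were DMSO wells with cells for no effect and medium without cells for full effect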
Wnt3a counter – inhibits Wnt3a reporter, counter-screen for Gli-SUFU antagonists. shares compounds with Gli-Sufu block. Wnt-LIGHT cells, Wnt3a-driven luciferase reporter, luminescence. inhibition, % at 6.25 µM. 2,500 compounds, 20% hits. AID 651995;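 active = mean inhibition above about 25%, limit read from the data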
* hit, by the source's call; . = no result given. In the library only some 1.3% were active in any assay of this set; here they are far more common.

SMILES | SRC1 inh | NCOA3 inh | Gli-Sufu block | COUP-TFII inh | NR5A2 inv ag | NCOA2 inhibitor | Gli antag conf | Gli cytotox | Wnt3a counter
CCCCOC(=O)C[N+](C)(C)CCOC1CC2CCC1(C)C2(C)C (centres undefined) | 11 | 9 | 69* | -2 | 8 | 17 | 72* | 37* | 2
N#Cc1cccnc1N1CCN(C(=O)c2ccc3c(c2)S(=O)(=O)c2ccccc2C3=O)CC1 | 3 | 5 | 50 | 6 | -5 | -17 | 26 | 2 | -10
CC(C)CC(=O)c1c(O)cc(O)c2c1OC1=C(C(=O)C(C)(C)C(=O)C1(C)C)C2CC(C)C (centres undefined) | . | . | . | -7 | . | 12 | . | . | .
N#Cc1cccc(NC(=O)CNc2cccc(S(=O)(=O)N3CCCC3)c2)c1 | -1 | 19 | 66* | 6 | -2 | -15 | 17 | -3 | 8
CC1CCN(S(=O)(=O)c2ccc(NC(=O)Cc3ccccc3)cc2)CC1 | -30 | 10 | 56* | -4 | -7 | 17 | 20 | 23 | -17
N#Cc1c(C(F)(F)F)cc(-c2ccccc2)nc1SCC(=O)Nc1sc2c(c1C#N)CCC2 | 4 | 1 | 68* | 10 | 2 | -9 | 76* | 10 | 54*
CCCCCCc1c[nH]c2ccc(O)c(-c3ccccc3)c12 | . | . | . | 12 | . | 20 | . | . | .
COc1ccc(-c2cnc3c(c2)CCC3(C#N)C#N)cc1 | -1 | 13 | 52 | -17 | 23 | 24 | 61* | 47* | -32
Cc1ccc(C(=O)N2CCC(Oc3cccnc3)CC2)cc1 | . | . | . | -2 | . | 7 | . | . | .
COc1ccc(-n2c(-c3ccc(Br)cc3)c[n+]3c2CCC3)cc1 | -3 | 22 | 80* | 20 | 20 | -12 | 80* | 38* | 9
O=C(CN1C(=O)c2cccc3cccc1c23)N1CCN(c2ccccc2)CC1 | 3 | 0 | 93* | 9 | -2 | -1 | 21 | 5 | -16
CCC1CCCCN1CCCNC(=O)Cn1c(=O)c2cccn2c2cccnc21 (centres undefined) | 10 | -20 | 69* | -11 | 20 | -7 | 24 | 2 | 15
CS(=O)(=O)N(CC(=O)NC1CCCCCC1)Cc1ccc(Cl)cc1 | 6 | 27 | 59* | 0 | -13 | 22 | 28 | 3 | 7
CCCCNC(=O)C[C@@H]1C[C@]2(C(=O)OCC)CCC3=C2N(CCC3)C1=O | . | . | . | -14 | . | -16 | . | . | .
CCc1nc2ccc(C(=O)NCCCN3CCN(c4ccccc4F)CC3)cc2nc1CC | -9 | -11 | 55 | 0 | 10 | 10 | 18 | 27* | -42
O=C(NCCc1ccc(F)cc1)c1ccc2c(=O)n3c(nc2c1)CCC3 | -16 | -57 | 96* | -13 | -95 | -71 | -8 | 14 | -114
O=C(CN1C(=O)c2cccc3cccc1c23)N1CCN(c2ccc(F)cc2)CC1 | -3 | 12 | 8 | -8 | -14 | 13 | . | . | .
CNC(=O)C12CC3CC(CC(Cl)(C3)C1)C2 | -3 | -2 | 0 | 10 | -6 | -19 | . | . | .
CCC(/C=C1\Sc2ccc(OC)cc2N1CC)=C\c1sc2ccc(OC)cc2[n+]1CCCS(=O)(=O)[O-] | 3 | 2 | 70* | -3 | 8 | 16 | 82* | 40* | 5
Cc1cccc(-c2cccc3c4c([nH]c23)[C@@H]2C[C@H]3[C@@H](C(=O)N2CC4)[C@H](C)ON3C)c1 | . | . | . | -13 | . | -20 | . | . | .
COc1ccc(-n2c(Cc3cccs3)nnc2SCC(=O)Nc2ccc(OCc3ccccc3)cc2)cc1 | . | . | . | 10 | . | 21 | . | . | .
C/C(=C\c1ccc(N)cc1)c1nc2ccccc2[nH]1 | -74 | -93 | -71 | -22 | -64 | -38 | . | . | .
COc1ccc2[nH]c3c(N4CC(C)OC(C)C4)ncnc3c2c1 (centres undefined) | . | . | 33 | -14 | . | 12 | . | . | .
CCOC(=O)[C@@H]1c2[nH]c3ccccc3c2C[C@@]2(C(=O)OC)C=CCN12 | . | . | . | -18 | . | 31 | . | . | .
